From paper PMC12136788
Substitutions are numbered along the chain they refer to. Whole data set: some 5,800 sequences, median “enrichment r” near 0.68, cut for the highest 2% near 11. The entries come from a sample that favours the highest values as a whole.

T1: UNK ZnF1-6 (called full-length) (human, UniProt Q9C0B0 30-357)
T1 sequence: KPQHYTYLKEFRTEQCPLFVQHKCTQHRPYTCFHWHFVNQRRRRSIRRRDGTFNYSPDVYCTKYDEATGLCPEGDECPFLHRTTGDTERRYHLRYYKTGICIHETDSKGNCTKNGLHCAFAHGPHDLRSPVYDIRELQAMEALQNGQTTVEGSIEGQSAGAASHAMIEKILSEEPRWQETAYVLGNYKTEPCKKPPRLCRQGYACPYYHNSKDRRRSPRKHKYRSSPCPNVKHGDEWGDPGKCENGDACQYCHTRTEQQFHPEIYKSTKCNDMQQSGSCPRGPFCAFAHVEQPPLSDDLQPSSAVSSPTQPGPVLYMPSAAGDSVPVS

B1: ENSG00000198589:be:win_7901|CDS|ENSG00000198589|bound_else_gene|NA|bound_elsewhere_windowed (ssRNA)
RNA: GGGAGUUCUACAGUCCGACGAUCCUCGUUCUGAGUCAUAUAUUGGGGGAAAUUGCUACAUUCUCUCAGGGUCACGUGAUGCAACUCUUUUGCUGUGGUAUUGGAAUGGAAAAUGCAGUGGGAUUGGAGAUAACCCAGGCAGUGCAACAGAGGAUUGAGCAUCA
B2: chr13:106491723:106491923:-|3pUTR|ENSG00000125266|msi1|total|mutant (ssRNA)
RNA: GGGAGUUCUACAGUCCGACGAUCCAGACUCAGCUGCUAUACUUAUCACAUUUUAUUAAACACAGGGAAAGCAUUCCGGAGAACCGCAGAGAGCCAAAUCUGACCUAAAAGUUGAAAAGCCAAAGGUCAAACAGGCUGUAAUUCCAACAGAGGAUUGAGCAUCA
B3: chr1:178849534:178851128:-|three_prime_utr|ENSG00000116194|control|control|control (ssRNA)
RNA: GGGAGUUCUACAGUCCGACGAUCCUACACAGAAAGUUUUUAAAAUGAAUUUUACCGUAACUAUAAAAGGGAACCUAUAAAUGUAGUUUCAUCUGUCGUCAAUUACUGCAGAAAAUUAUGUGUAUCCACAACCUAGUUAUUUUACAACAGAGGAUUGAGCAUCA
B4: chr10:17315694:17315795:-|3pUTR|ENSG00000148488|unk|FALSE|unique (ssRNA)
RNA: GGGAGUUCUACAGUCCGACGAUCCUUCUUCCUCCCUGUCCAUCCCACCCUCGUCCCCAGAAAAUUCCUAAUCUGUUUUUCUAUAGACAUUUACAUUUUUACACUAUAGACUGUUUACAUUUUUUAGAAUUUUAUAUAAAUGGACAACAGAGGAUUGAGCAUCA
B5: chr1:93361585:93361687:+|3pUTR|ENSG00000117505|unk|total|mutant (ssRNA)
RNA: GGGAGUUCUACAGUCCGACGAUCUUUAACUUGCCGUUACCGUUUACUUAUUGUUUUCCGAAUUACUUUUACAUUUUCCCAACCCGAUGGCCCCGAGUCCAACAUUACCUUUUGAGAUGACAUUAUUGUCUCCAUAAUUGAGUGCAACAGAGGAUUGAGCAUCA
B6: chr1:9729969:9730061:-|3pUTR|ENSG00000171603|msi1_unk|FALSE|overlapping (ssRNA)
RNA: GGGAGUUCUACAGUCCGACGAUCGUUUUUAUUUUUUCCAAACUAGUGCAUGUAUAAAUAAUGGCAGGAUGGGGGGUACUGUGUAGAUGAUUAACUGACUUUUUAAUAUUUUGUAAAUAAAUCGGAUUCCUUGUGUCCUUUGUGCAACAGAGGAUUGAGCAUCA
B7: chr15:52550141:52550321:-|3pUTR|ENSG00000128989|msi1|FALSE|unique (ssRNA)
RNA: GGGAGUUCUACAGUCCGACGAUCAGAUGUCACUUUAGUAAAAUACCAAUUUAGUUUUACUUGUGGCUUAUCUAGUUAGAACUUAGCAGACUUUACUGGGACAAGUUUACUGCUCUUGUAGGAGCUCCUCUCACAAGUAGUUGUCAACAGAGGAUUGAGCAUCA
B8: chr1:162523450:162523604:+|3pUTR|ENSG00000152332|msi1|FALSE|unique (ssRNA)
RNA: GGGAGUUCUACAGUCCGACGAUCAGACUAAGUUGUGCCAGAUGUAAAUCAACCCCUCUUUUAGUUUACUUUAGACUUUGUAUUAGCUCAUCUUUUUUGUAGUAAAUCUAUAGUUUUAAGGUUUCUCAAGAUGUGGCUCUACCUCAACAGAGGAUUGAGCAUCA
B9: chr2:5695263:5695412:+|3pUTR|ENSG00000176887|msi1_unk|FALSE|overlapping (ssRNA)
RNA: GGGAGUUCUACAGUCCGACGAUCUGGUGAUAUAGACCUCAGAGCUGUUAUCUUAGUUUAAAGAUUGUAUAUGUACUGUACUAUAGUAGGACUUUAUGUAUCUCAUACGCUGUGAUGUGGAUGGGGCCCCAGAUGGAAGGUUUGCAACAGAGGAUUGAGCAUCA
B10: chr10:16593140:16593241:-|3pUTR|ENSG00000148484|unk|FALSE|unique (ssRNA)
RNA: GGGAGUUCUACAGUCCGACGAUCUUAUUUUUCUUUUCACUCUCUUUCUAAUGCUUCCCACCUUACCUUUUAGAUUCUUUUGCUAGGUGGGAGAUUGUUAUAAGGUCUUUAAACCAUUUCCAUUUGUUUCUUUAACAUUACCAACAACAGAGGAUUGAGCAUCA
B11: chr11:119045269:119045370:-|3pUTR|ENSG00000149428|msi1|FALSE|unique (ssRNA)
RNA: GGGAGUUCUACAGUCCGACGAUCUGUGGUUAAAAAUGGAAACUGUUCUCCUCCCCAGCCCCACUCCCUGUUCCCUACCCAUAUAGGCCCUAAAUUUGGGAAAAAUCACUAUUAAUUUCUGAAUCCUUUGCCUGUGGGUAGGAACAACAGAGGAUUGAGCAUCA
B12: chr1:9729969:9730061:-|3pUTR|ENSG00000171603|msi1_unk|total|mutant (ssRNA)
RNA: B6 RNA with U43C, A44C, U83C, A84C

Each binder was assayed against T1, UNK ZnF1-6 (called full-length) (assay: nsRBNS (natural sequence RNA bind-n-seq); RBNS binding buffer (assumed for nsRBNS): 25 mM Tris pH 7.5, 150 mM KCl, 3 mM MgCl2, 0.01% Triton X-100, 500 ug/ml BSA, 20 U/ml SUPERase-In, 4 C; UNK is unkempt and MSI1 is Musashi-1; names of the RNAs are library labels; protein concentration not given here; high values mean tight binding).
Binder B1 has a binding signal of 0.728 enrichment R. In the case of B2, the binding signal is reported as 1.05 enrichment R. B3 gave a binding signal of 2.6 enrichment R. Binder B4 has a binding signal of 25.2 enrichment R. B5 showed a binding signal of 4.48 enrichment R. For B6, the binding signal was 22 enrichment R. Work on B7 yielded a binding signal of 2.25 enrichment R. B8 showed a binding signal of 58.2 enrichment R. B9 showed a binding signal of 1.36 enrichment R. In the case of B10, the binding signal is reported as 4.14 enrichment R. B11 gave a binding signal of 0.528 enrichment R. Binder B12 has a binding signal of 1.54 enrichment R.
